Compounds without any hit were thinned out: in the full panel of roughly 83,000, 20% have a hit.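 Note: values are percent growth. 100 is the growth of untreated cells, values between 100 and 0 indicate rising inhibition; between -100 and 0 indicates cell death.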 Activity calls are given as the source filed them. The calls were made as follows: active = growth percent below 10; inactive = the rest.
System: MDA-MB-468 breast
Assay: NCI-60 one-dose screen, 48 h (100 = growth as untreated, 0 = no growth, -100 = all killed)
Conditions: 10 µM unless noted

SMILES	growth
COc1cc(NC(=O)c2cncnc2Nc2ccc3c(ccn3Cc3ccccn3)c2)cc(OC)c1	15.6% (inactive)
Cc1cn(-c2cc(NC(=O)c3cncc(C#Cc4cnc5ccc(OCCCS(C)(=O)=O)nn45)c3)cc(C(F)(F)F)c2)cn1	-22.5% (active)
CCn1c2ccccc2c2cc(C(O)c3cccc4ncccc34)ccc21 (configuration not stated)	14.2% (inactive)
Fc1ccc2nc(-c3cc(-c4ccc5c(c4)OCO5)n[nH]3)[nH]c2c1	46.7% (inactive)
O=C(O)c1ccc([N+](=O)[O-])cc1S(=O)(=O)O	98.6% (inactive)
CCOC(=O)[C@H](CSSc1ncnc2cc[nH]c12)NC(=O)[C@@H](C)c1ccc2cc(OC)ccc2c1	5.8% (active)
Cc1cc(Nc2nc(C(=O)Nc3ccccc3)nc3ccccc23)n[nH]1	68.9% (inactive)
C=Cc1nn2c(CCC(=O)c3nc4ccccc4[nH]3)nnc2s1	110% (inactive)
O=C1NN(c2ccccc2)C(c2ccc(Cl)cc2)N2CCC[C@H]12 (some centres not stated)	98.7% (inactive)
Cn1cc(C(=O)c2nc(-c3cn(C)c4ccc(F)cc34)no2)c2cc(F)ccc21	94.1% (inactive)
C/C(=N/N)c1nnn(-c2ccc(Br)cc2)c1C	94.8% (inactive)
COc1ccc(-c2csc(NC(=O)CN3CCN(c4cc5c(cc4F)c(=O)c(C(=O)O)cn5C4CC4)CC3)n2)cc1	-0.675% (active)
O=C(Oc1ccccc1)c1ccccc1Cl	102% (inactive)
NC(N)=Nc1ccc(Oc2cccc(Nc3ccc(Cl)c(C(F)(F)F)c3)c2)cn1	-84.4% (active)
COc1cc2oc(-c3cccc(NC(=O)c4cc(NC(=O)[C@H](C)N)ccc4Cl)c3)cc(=O)c2c(OC)c1OC	91.1% (inactive)
COc1cc2cc(Oc3ccc(NC(=O)Nc4cccc(C(F)(F)F)c4)cc3)c(C)nc2cc1OCCN(C)C	79.6% (inactive)
Cc1ccc2c(/C=C/C(=O)c3cc(CN4CCOCC4)c(O)c4nc(C)ccc34)cc(CN3CCOCC3)c(O)c2n1	-40.4% (active)
CC(C)c1ncc([N+](=O)[O-])n1C	104% (inactive)
O=C(Oc1ccc2ccc(=O)oc2c1)c1ccc(Cl)cc1	115% (inactive)

SMILES	growth
CCc1cccc(NC(=O)CNc2cc(S(=O)(=O)N(C)C)cc(C)c2C)c1	87.3% (inactive)
COc1ccc(Cn2cc(Cn3c(=O)c(-c4nc5ccccc5[nH]4)cc4ccccc43)nn2)c(OC)c1OC	13.6% (inactive)
Nc1nc(N)c2c(ccc3c2ccn3Cc2cccc([N+](=O)[O-])c2)n1	-84.7% (active)
COc1ccc(NC(=O)CSc2nc(-c3ccc(OC)c(OC)c3)cc(-c3cc(OC)c(OC)c(OC)c3)n2)cc1	110% (inactive)
CC(C)CNc1nc(N=[N+]=[N-])nc(NCC(C)C)n1	59.7% [100 µM] (inactive)
COc1cc(/C=C/C(=O)c2ccc(Nc3nc(Nc4ccccc4)nc(Nc4ccc(Cl)cc4)n3)cc2)cc(OC)c1OC	76.3% (inactive)
COc1cccc(OC)c1OC(=O)c1ccccc1	105% (inactive)
C=C[C@]1(C)C=C2C(=O)[C@@]3(O)OC(=O)[C@@]4(CCCC(C)(C)[C@H]34)[C@@]2(O)CC1	-84.4% (active)
Fc1ccc2[nH]c3c(NCCCN4CCOCC4)ncnc3c2c1	73.2% (inactive)
Nc1ccccc1NC(=O)c1ccc(NC(=O)C/C=C/c2cccnc2)cc1	-7.27% (active)
COc1cc(/C=C2/Oc3cc4occc4c(OC)c3C2=O)ccc1OCC(=O)Nc1ccncc1	105% (inactive)
C[C@@]1(CCC#N)[C@H]2CC[C@@H]3[C@H]4[C@H](C(=O)/C=C/c5cccnc5)CC[C@]4(C#N)CC[C@@]3(C)[C@]2(C)CC[C@H]1C(=O)/C=C/c1cccnc1	57.9% (inactive)
CCC(=O)c1c(C)[nH]c(C)c1C	54.4% (inactive)
CC[C@H](CC[C@@H](C)[C@H]1CC[C@H]2[C@@H]3/C(=C/c4cccnc4)C(=O)C4=CC(=O)CC[C@]4(C)[C@H]3CC[C@]12C)C(C)C	97% (inactive)
CS(=O)(=O)Nc1cccc(C(=O)NCc2ccc(N3CCOCC3)cc2)c1	93% (inactive)
Cc1c(C(=N)C(C#N)C#N)c(=N)oc2c1ccc1ccccc12	54.5% (inactive)
O=Cc1ccc(-c2cn3ccnc3c(-c3ccc4ncn(Cc5ccccc5)c4c3)n2)cc1	105% (inactive)
CC1(c2ccccc2)NC(=O)NC1=O (configuration not stated)	105% (inactive)
